# According to PubChem BioAssay AID588835 (The Scripps Research Institute Molecular Screening Center, 2011):
# Activity calls are given as the source filed them. How the calls were made is not given here.
# Target: Prolyl endopeptidase (Mus musculus) (UniProt Q9QUR6)
# Experiment: in situ PREP and ABHD6 off-target inhibition, dose response, selectivity assay for PME-1 inhibitor project, cell-based, fluorescence, gel-based ABPP (AID 588835)
# Details: in situ gel-based competitive ABPP; series mostly up to 10 µM
# Prolyl endopeptidase (Mus musculus), sequence (Q9QUR6 whole entry, looked up): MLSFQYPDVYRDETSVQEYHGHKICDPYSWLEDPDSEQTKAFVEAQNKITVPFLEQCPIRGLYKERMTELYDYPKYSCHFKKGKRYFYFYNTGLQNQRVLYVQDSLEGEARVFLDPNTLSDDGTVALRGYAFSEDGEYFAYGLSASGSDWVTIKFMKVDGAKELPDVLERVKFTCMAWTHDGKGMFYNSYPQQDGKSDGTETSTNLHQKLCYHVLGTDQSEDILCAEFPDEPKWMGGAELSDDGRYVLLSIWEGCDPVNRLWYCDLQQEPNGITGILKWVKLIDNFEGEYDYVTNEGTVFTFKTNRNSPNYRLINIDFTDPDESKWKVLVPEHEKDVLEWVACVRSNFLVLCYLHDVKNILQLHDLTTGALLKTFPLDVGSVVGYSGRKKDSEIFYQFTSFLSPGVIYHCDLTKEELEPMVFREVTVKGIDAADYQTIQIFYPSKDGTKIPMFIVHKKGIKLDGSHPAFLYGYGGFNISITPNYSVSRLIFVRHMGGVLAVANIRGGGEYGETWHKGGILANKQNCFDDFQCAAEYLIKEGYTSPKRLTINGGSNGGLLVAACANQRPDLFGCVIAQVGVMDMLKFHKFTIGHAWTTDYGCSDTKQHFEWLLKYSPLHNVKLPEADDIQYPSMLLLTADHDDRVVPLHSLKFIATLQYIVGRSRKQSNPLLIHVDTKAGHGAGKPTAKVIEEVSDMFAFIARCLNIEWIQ
structure (smiles),measurement,value
CC[C@@]1(c2ccc(C)cc2)C(=O)N(C(=O)OC(C)C)N1C(=O)OC(C)C,outcome,inactive
